# Source: the supplement of paper PMC10037445
# “And” between values parts separate entries of the source, which are not always exact repeats. Identical values can stand only once. The full ranking holds about 2,900 compounds; the median of “NF-kB SEAP reporter activity, fold change vs agonist alone” is about 0.99, and the highest 2% start at about 2.6. The full list was thinned out, with the highest values kept by preference.
# Key:
# RAW-Dual [1] = experiment: NF-kB SEAP reporter activity, fold change vs agonist alone; higher = enhanced NF-kB activity; conditions: library stock concentration (final ~1000-fold dilution): 10 mM
# Outline: (§1)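 RAW-Dual macrophages (50,000 cells/well in DMEM, 384-well plates) received 50 nL of library stock by pin tool, then a PRR agonist 1 h later, and were kept at 37 °C, 5% CO2. After 20 hours, supernatant was read for IRF by QuantiLuc luminescence and for NF-κB by QuantiBlue absorbance at 620 nm. Reporter activity is fold change over agonist-alone wells. Cytotoxic wells had IncuCyte confluency below 70% of agonist controls in both mask sets.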
# RAW-Dual [2] = experiment: NF-kB SEAP reporter activity, fold change vs agonist alone; cytotoxicity flag (confluency mask): not cytotoxic; higher = enhanced NF-kB activity
# Outline: as §1
# RAW-Dual [3] = experiment: NF-kB SEAP reporter activity, fold change vs agonist alone; cytotoxicity flag (confluency mask): cytotoxic (confluency <70% of control); higher = enhanced NF-kB activity
# Outline: as §1
# [4] = cytotoxicity flag (confluency mask): not cytotoxic, agonist: Imiquimod (TLR7) […]
# [5] = cytotoxicity flag (confluency mask): not cytotoxic, agonist: MPLA (TLR4) […]
# [6] = agonist: ODN 1826 (TLR9) 0.5 ug/mL
# [7] = agonist: Pam2CSK4 (TLR2/6) 0.1 ug/mL
# [8] = agonist: Pam3CSK4 (TLR2/1) 0.1 ug/mL
structure (smiles),measurement,setting,value
Cc1nc(-c2nc(-c3ccc(OC(F)(F)F)cc3)no2)nn1Cc1cccc(N2CCC(S(C)(=O)=O)CC2)c1,NF-kB SEAP reporter activity,RAW-Dual [1]; [4],0.853
same,NF-kB SEAP reporter activity,RAW-Dual [1]; [5],1.28
COCCCOc1cc(CC(CC(N)C(O)CC(C(=O)NCC(C)(C)C(N)=O)C(C)C)C(C)C)ccc1OC (stereo not given) (library stock concentration (final ~1000-fold dilution): 10 mM),NF-kB SEAP reporter activity,RAW-Dual [2]; agonist: LPS (TLR4) 0.1 ug/mL,1.36 and 1.31
same,NF-kB SEAP reporter activity,RAW-Dual [2]; [6],1.57 and 0.983
same,NF-kB SEAP reporter activity,RAW-Dual [2]; [7],1.09 and 0.934
same,NF-kB SEAP reporter activity,RAW-Dual [2]; [8],1.04 and 1.06
CC1=NN(c2ccc(C)c(C)c2)C(=O)/C1=N\Nc1cccc(-c2cccc(C(=O)O)c2)c1O.NCCO.NCCO,NF-kB SEAP reporter activity,RAW-Dual [1]; [4],1.57
same,NF-kB SEAP reporter activity,RAW-Dual [1]; [5],1.64
O.O=c1c(O)c(-c2ccc(O)cc2O)oc2cc(O)cc(O)c12,NF-kB SEAP reporter activity,RAW-Dual [1]; [4],0.957
same,NF-kB SEAP reporter activity,RAW-Dual [1]; [5],1.05
CC1=NN(c2ccc(C)c(C)c2)C(=O)/C1=N\Nc1cccc(-c2cccc(C(=O)O)c2)c1O.NCCO.NCCO (library stock concentration (final ~1000-fold dilution): 10 mM),NF-kB SEAP reporter activity,RAW-Dual [2]; agonist: LPS (TLR4) 0.1 ug/mL,2.92
same,NF-kB SEAP reporter activity,RAW-Dual [2]; [6],1.31
same,NF-kB SEAP reporter activity,RAW-Dual [2]; [7],1.58
same,NF-kB SEAP reporter activity,RAW-Dual [2]; [8],1.34
Cc1nc(-c2nc(-c3ccc(OC(F)(F)F)cc3)no2)nn1Cc1cccc(N2CCC(S(C)(=O)=O)CC2)c1 (library stock concentration (final ~1000-fold dilution): 10 mM),NF-kB SEAP reporter activity,RAW-Dual [2]; agonist: LPS (TLR4) 0.1 ug/mL,2
same,NF-kB SEAP reporter activity,RAW-Dual [2]; [6],0.837
same,NF-kB SEAP reporter activity,RAW-Dual [2]; [7],0.462
same,NF-kB SEAP reporter activity,RAW-Dual [2]; [8],0.849
O.O=c1c(O)c(-c2ccc(O)cc2O)oc2cc(O)cc(O)c12 (library stock concentration (final ~1000-fold dilution): 10 mM),NF-kB SEAP reporter activity,RAW-Dual [2]; agonist: LPS (TLR4) 0.1 ug/mL,1.52
same,NF-kB SEAP reporter activity,RAW-Dual [2]; [6],1.13
same,NF-kB SEAP reporter activity,RAW-Dual [2]; [7],1.15
same,NF-kB SEAP reporter activity,RAW-Dual [2]; [8],1.18
Cc1ncc(Cl)cc1NCc1ccc(C(=O)NC(CC2CCCC2)C(=O)NC2CC2)s1 (stereo not given) (library stock concentration (final ~1000-fold dilution): 10 mM),NF-kB SEAP reporter activity,RAW-Dual [2]; agonist: LPS (TLR4) 0.1 ug/mL,0.894
same,NF-kB SEAP reporter activity,RAW-Dual [2]; [6],0.742
same,NF-kB SEAP reporter activity,RAW-Dual [2]; [7],0.85
same,NF-kB SEAP reporter activity,RAW-Dual [2]; [8],0.698
Cc1ncc(Cl)cc1NCc1ccc(C(=O)NC(CC2CCCC2)C(=O)NC2CC2)s1 (stereo not given),NF-kB SEAP reporter activity,RAW-Dual [1]; [4],0.865
same,NF-kB SEAP reporter activity,RAW-Dual [1]; [5],0.987
Cc1cc(C)c(CN2CCc3c(Cl)cc(-c4c(C)noc4C)c(Cl)c3C2=O)c(=O)[nH]1,NF-kB SEAP reporter activity,RAW-Dual [1]; [4],1.24
same,NF-kB SEAP reporter activity,RAW-Dual [1]; [5],1.64
Cc1cc(C)c(CN2CCc3c(Cl)cc(-c4c(C)noc4C)c(Cl)c3C2=O)c(=O)[nH]1 (library stock concentration (final ~1000-fold dilution): 10 mM),NF-kB SEAP reporter activity,RAW-Dual [2]; agonist: LPS (TLR4) 0.1 ug/mL,2.16
same,NF-kB SEAP reporter activity,RAW-Dual [2]; [6],1.51
same,NF-kB SEAP reporter activity,RAW-Dual [2]; [7],0.917
same,NF-kB SEAP reporter activity,RAW-Dual [2]; [8],0.98
C=C(C)C1CCC2(C(=O)O)CCC3(C)C(CCC4C5(C)CCC(OC(=O)CC(C)(C)C(=O)O)C(C)(C)C5CCC43C)C12 (stereo not given),NF-kB SEAP reporter activity,"RAW-Dual [1]; cytotoxicity flag (confluency mask): cytotoxic (confluency <70% of control), agonist: Imiquimod (TLR7) […]",0.823
same,NF-kB SEAP reporter activity,"RAW-Dual [1]; cytotoxicity flag (confluency mask): cytotoxic (confluency <70% of control), agonist: MPLA (TLR4) […]",1.07
C=C(C)C1CCC2(C(=O)O)CCC3(C)C(CCC4C5(C)CCC(OC(=O)CC(C)(C)C(=O)O)C(C)(C)C5CCC43C)C12 (stereo not given) (library stock concentration (final ~1000-fold dilution): 10 mM),NF-kB SEAP reporter activity,RAW-Dual [3]; agonist: LPS (TLR4) 0.1 ug/mL,1.79
same,NF-kB SEAP reporter activity,RAW-Dual [3]; [6],0.735
same,NF-kB SEAP reporter activity,RAW-Dual [3]; [7],0.295
same,NF-kB SEAP reporter activity,RAW-Dual [3]; [8],0.532
